Compounds with a hit are over-represented: about 10% of the library has one in this group of screens.
JMJD2A Tudor inh: blocks the human JMJD2A Tudor domain. Potency, µM (series often up to 114 µM), most hits filed as inhibitors. AlphaScreen JMJD2A-Tudor / H3K4me3 peptide binding. 390,000 tested, 4.4% active; further: nearly all actives have a fitted effect of over 50% in size
GLS inh: glutaminase GLS (human) inhibition; Potency, µM (titrated, usually from 45.5 µM), actives largely listed as inhibitors; GLS enzymatic activity, qHTS titration; 410,000 tested, 0.21% active; O94925; AID 624170
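Enzyme dispensed in phosphate buffer (45 mM, pH 8.2, 0.02% Tween-20), compounds pinned in, then 1 mM L-glutamine solution and the glutamate oxidase–HRP–Amplex Red mix added; fluorescence read immediately and again after 30 min at room temperature.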
BAZ2B inh: BAZ2B (human) inhibition | Q9UIF8 | AlphaScreen BAZ2B-H3K14Ac peptide displacement | Potency, µM (top dose mostly 114 µM), hits mostly inhibitors | 360,000 tested, 4.4% active; further: nearly all actives have a fitted effect of over 60% in size
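Protein-peptide AlphaScreen: BAZ2B 50 nM, b-H3K14Ac 50 nM, 1x PBS pH 7.4 + 0.01% Tween-20. Preincubation 30 min RT; cpd 30 min RT (top 110 uM); beads 20 min RT, light-protected.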
HP1b chromo inh: blocks HP1-beta chromodomain binding to methylated histone tails; P83916; AlphaScreen HP1-beta / biotin-H3K9me3 peptide binding; Potency, µM (top dose mostly 114 µM), usual class: inhibitors; 390,000 tested, 0.56% active; further: nearly all actives have a fitted effect of over 70% in size
Target sequence (P83916 whole entry, looked up): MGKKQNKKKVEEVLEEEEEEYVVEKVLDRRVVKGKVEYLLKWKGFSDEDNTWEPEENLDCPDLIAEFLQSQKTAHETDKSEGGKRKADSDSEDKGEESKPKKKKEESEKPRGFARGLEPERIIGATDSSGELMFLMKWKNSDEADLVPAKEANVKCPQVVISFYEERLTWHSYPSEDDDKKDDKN
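Compound inhibition of the preformed complex between 50 nM HP1-beta and 50 nM biotinylated H3K9me3 peptide was read by AlphaScreen. Buffer was PBS pH 7.4 with 0.01% Tween-20. Incubations ran 30 min at room temperature, with 10 ug/mL donor/acceptor beads.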
G9a block: inhibitors of human histone lysine methyltransferase G9a; Potency, µM (series often up to 102 µM), most hits filed as inhibitors; AID 504332; G9a H3K9 monomethylation, AlphaScreen, 2 h; 350,000 tested, 8.8% active; Q96KQ7; further: nearly all actives have a fitted effect of over 75% in size
Target sequence (Q96KQ7 913-1193 limits assumed): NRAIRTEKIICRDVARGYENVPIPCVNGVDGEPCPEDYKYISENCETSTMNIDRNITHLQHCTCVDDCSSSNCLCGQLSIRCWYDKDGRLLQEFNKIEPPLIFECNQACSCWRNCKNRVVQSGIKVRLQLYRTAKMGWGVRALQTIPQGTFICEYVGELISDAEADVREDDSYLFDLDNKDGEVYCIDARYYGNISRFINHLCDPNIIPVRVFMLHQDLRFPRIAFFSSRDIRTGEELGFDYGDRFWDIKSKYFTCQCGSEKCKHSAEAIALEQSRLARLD
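AlphaScreen read-out: biotin-H3K9 peptide (500 nM) methylation by 20 nM enzyme with 20 uM SAM, 2 h at room temperature after 15 min compound preincubation; anti-monomethyl H3K9 antibody plus donor/acceptor beads, 10 min dark.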
Hits are given with their value; . = inactive; ? = inconclusive; / = not tested or not shown; [ ] = remark or other dose. The call rests on the fitted dose curve; in most records, active means well fitted curve in the direction sought with a large enough effect; inconclusive means small, poorly fitted or top-dose-only effect, or another doubt; inactive means no such curve, though single readings can be large; an effect the other way counts as inactive or inconclusive.

SMILES | JMJD2A Tudor inh | GLS inh | BAZ2B inh | HP1b chromo inh | G9a block
O=C(CCCCCNC(=S)Nc1ccc(Cl)cc1)C[N+](=O)[O-] | . | . | . | ? | ?
COc1ccc(Cl)cc1Nc1cc(C)nc2nc(-c3ccccc3C)nn12 | . | . | . | . | .
COc1ccc(Br)cc1/C=N/N1CCN(Cc2ccccc2Cl)CC1 | 39.8µM | . | ? | . | .[0.501 µM]
Cc1cccc(C)c1NC(=O)C(=O)NCC(c1cccnc1)N1CCc2ccccc21 (stereo unspecified) | . | . | . | . | .
O=C(Nc1cccc2nsnc12)c1ccc(-c2cccc(Cl)c2)o1 | . | . | . | . | 25µM
CCc1ccc(NC(=O)CCS(=O)(=O)c2cccc3nsnc23)cc1 | . | . | . | . | 40µM
COc1cc(/C=C(\C#N)c2nc3ccccc3o2)ccc1O | ? | . | 45µM | . | /
CC(Cc1c[nH]c2ccccc12)C(=O)NCc1ccco1 (stereo unspecified) | ? | ? | 50µM | ? | 32µM
COc1ccc(C(=O)/C(C#N)=N/Nc2cccc([N+](=O)[O-])c2)cc1 | ? | . | 40µM | ? | ?
CC1=C(C(=O)Nc2ccc(C)cc2C)C(c2ccc(Br)cc2)n2ncc(C(=O)Nc3cccc(C)c3)c2N1 (stereo unspecified) | . | . | . | . | .
O=c1[nH]c(CN2CCN(c3ccc(F)cc3)CC2)nc2ccccc12 | . | . | . | . | .[0.501 µM]
COCCCNC(=O)C(C)n1c2ccccc2c2cnn(C)c(=O)c21 (stereo unspecified) | . | . | . | . | .
Cc1nc(SCC(=O)O)c(C#N)c2c1CCCC2 | ? | ? | 79.4µM | . | 50.1µM
Cc1cc(C)c(CSc2nnc(C)n3c2cc2occc23)c(C)c1 | ? | . | 39.8µM | ? | ?
CCSC1=N/C(=C\c2ccc(C(=O)O)cc2)C(=O)S1 | . | . | ? | . | ?
Cc1cc2c(s1)c1cnn(Cc3cccc(Br)c3)c(=O)c1n2C | . | / | / | / | /
COc1cc(C(C)=O)ccc1OC(=O)N1CCOCC1 | / | . | / | / | /
O=[N+]([O-])c1cc(Cc2ccccc2)cc(C=Nc2ccc(N3CCOCC3)cc2)c1O | 56.2µM | ? | 39.8µM | ? | .
O=C(Nc1ccc(CN2CCOCC2)cc1)c1ccc(-c2cc(Cl)ccc2Cl)o1 | . | . | . | . | .
COc1ccc(-c2n[nH]c(=S)nc2-c2ccc(OC)cc2)cc1 | . | . | ? | . | ?
COc1ccc(C(c2sc3nc(C)nn3c2O)N2CCC(C(N)=O)CC2)cc1OC (stereo unspecified) | . | . | . | . | 50µM
COC(=O)c1ccccc1-c1ccc(/C=C2\C(=O)N(c3ccccc3)N=C2c2ccccc2)o1 | ? | . | 3.2µM | 1.4µM | 7.1µM
CCN(CCNC(=O)c1ccc(C#N)cc1)c1cccc(C)c1 | . | . | . | . | 12.6µM
Brc1cccc(CN2CCCCCC2)c1 | 20µM | . | ? | ? | 25µM
CCC(=O)N(C)C[C@@H]1Oc2ncc(Br)cc2C(=O)N([C@@H](C)CO)C[C@H]1C | / | . | / | / | /
SMILES | JMJD2A Tudor inh | GLS inh | BAZ2B inh | HP1b chromo inh | G9a block
O=S(=O)(Nc1ccc(N2CCCCC2)cc1)c1ccc(F)c(F)c1 | ? | . | 32µM | . | 13µM
CCOc1cccc(OCCOCCN(C)Cc2ccccc2)c1 | . | . | . | . | .[12.7 µM]
Cc1n[nH]c(C)c1CCNC(=O)C1CCC(=O)N(CCc2cccc(F)c2)C1 (stereo unspecified) | . | . | . | . | .[0.501 µM]
CN(Cc1ccccc1)C(C(=O)NC1CCCCC1)c1ccc(Cl)cc1 (stereo unspecified) | . | . | . | . | .
O=C(N/N=C\c1ccc(COc2ccc([N+](=O)[O-])cc2)o1)c1ccc(Cl)cc1 | . | . | . | . | .
Cc1ccc2cc(C(c3nnnn3Cc3ccccc3)N3CCc4ccccc43)c(=O)[nH]c2c1 (stereo unspecified) | ? | . | ? | . | .[12.7 µM]
COc1cc(OC)c(NS(=O)(=O)c2coc(C(N)=O)c2)cc1Cl | . | . | . | . | 71µM
COc1ccc(O[C@H]2C=C[C@@H](c3ccccc3)O[C@@H]2COC(=O)CC/C(C)=N/O[C@@H](C)c2cn([C@H](CO)Cc3ccccc3)nn2)cc1 | / | / | ? | / | 79.4µM
Cc1ccccc1-c1cc2nc(NCCN3CCNC3=O)n(C)c(=O)c2s1 | / | . | / | / | /

Assay outcomes (PubChem BioAssay)
